A selection: hits, their analogues and other compounds. The true share with any hit is near 1.4%.
TSG101-PTAP inh – TSG101-PTAP interaction inhibition, HIV-1 budding; Q99816; Fluorescence polarization, FITC-PTAP peptide/Tsg101, 20 min; Potency, µM (doses to about 115 µM), usual class: inhibitors; 44,000 tested, under 10 active
Target sequence (Q99816 whole entry, looked up): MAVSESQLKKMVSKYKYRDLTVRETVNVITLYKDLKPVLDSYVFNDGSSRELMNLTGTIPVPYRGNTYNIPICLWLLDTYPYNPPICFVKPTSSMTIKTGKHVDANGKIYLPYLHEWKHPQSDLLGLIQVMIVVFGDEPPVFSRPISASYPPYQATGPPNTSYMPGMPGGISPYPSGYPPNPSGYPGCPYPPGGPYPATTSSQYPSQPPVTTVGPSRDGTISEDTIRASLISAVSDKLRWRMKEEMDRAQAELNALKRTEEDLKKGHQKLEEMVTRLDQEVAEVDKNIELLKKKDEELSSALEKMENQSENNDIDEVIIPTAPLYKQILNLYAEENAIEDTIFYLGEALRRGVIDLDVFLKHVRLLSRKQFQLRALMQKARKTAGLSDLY
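Steps: Tsg101 binding domain (10 uM final) in HEPES pH 7.5/NaCl/Tween 20/EDTA/TCEP; add compound; add FITC-PTAP peptide (50 nM final); incubate 20 min r.t.; read polarization.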
GALK inh – inhibitors of human galactokinase (GALK) | recombinant GALK, Kinase-Glo ATP luminescence, 1 h | Potency, µM (top dose mostly 57.5 µM), most hits filed as inhibitors | 44,000 tested, under 10 active | AID 1347072
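5 nM GALK; 35 uM ATP; 100 uM D-galactose; 20 mM HEPES pH 8.0, 5 mM MgCl2, 60 mM NaCl, 1 mM DTT, 0.01% BSA; 1 h RT; Kinase-Glo Plus luminescence.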
HTT-AS promoter – activates huntingtin-antisense promoter activity | HEK293 HTT-AS promoter firefly luciferase reporter, 24 h; response scale: percent change from vehicle, -100% = no light | Potency, µM (highest dose often 57.5 µM), actives largely listed as activators | 0.24% of 48,000 active; note: nearly all actives have a fitted effect of over 55% in size
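HEK293 Fluc reporter, 2,500 cells/well, 24 h pre-culture; cpds up to 57.5 uM final, 24 h 37 degrees C; Dual-Glo, 10 min RT; normalized vehicle = 0%, zero RLU = -100%.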
GALC G270D act – enhancers of human galactocerebrosidase G270D mutant activity in cells; AID 1159614; 0.1% of 45,000 active; P54803; 145M-Twi-hGALC-G270D cells (Twitcher mouse brain line with human GALC G270D), HMU-beta-Gal fluorescence, 48 h; Potency, µM (series often up to 57.5 µM), usual class: activators; note: nearly all actives have a fitted effect of over 65% in size
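Fluorogenic HMU-b-Gal hydrolysis (0.1 mM final, pH 5.2 citrate-phosphate with 1 mg/mL sodium taurocholate; carbonate stop buffer) measures mutant GALC activity after compound treatment of live 145M-Twi Twitcher brain cells stably carrying human GALC-G270D, with wild-type GALC line alongside; activation sought.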
B2AR arrestin ag – agonists recruiting beta-arrestin to human beta2-adrenergic receptor | AID 1347077 | Potency, µM (titrated, usually from 46.1 µM), most hits filed as activators | 44,000 tested, under 10 active | P07550 | HTLA Tango cells, beta-arrestin recruitment, luciferase luminescence, 18 h
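Receptor–beta-arrestin recruitment read by tTA-responsive luciferase: compound titrations (up to 46 µM) incubated 18 h with Tango cells, then luminescent substrate 15 min at room temperature. Concentration-response fits classified by r2, efficacy and activity.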
HTT prom inh – inhibitors of huntingtin promoter activity; HEK293 HTT promoter firefly luciferase reporter, 24 h; AID 1508623; Potency, µM (doses to about 57.5 µM), hits mostly inhibitors; 0.93% of 48,000 active; note: nearly all actives have a fitted effect of over 50% in size
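Quantitative HTS used concentration series of up to 57.5 uM final on HEK293 luciferase reporter cells, 24 h at 37 degrees C. Readout was Dual-Glo firefly luminescence.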
Large screens that a line does not name were inactive; ! = a repeat was not active. Calls come from the whole dose curve; as a rule, active = well fitted curve in the direction sought with a large enough effect; inconclusive = small, poorly fitted or top-dose-only effect, or another doubt; inactive = no such curve, though single readings can be large; an effect the other way counts as inactive or inconclusive.

CS(=O)(=O)N1CCc2cc(C(=O)NCCc3ccccc3)ccc21	HTT-AS promoter 3.2µM
CCCOCc1cc(CN2CCN(c3cccc(Cl)c3)CC2)c(O)c2ncccc12	B2AR arrestin ag inconclusive, HTT prom inh 8.9µM
COc1cccc(C(=O)NCC(c2ccc3c(c2)OCO3)N2CCOCC2)c1 (stereo unspecified)	none
COC(=O)c1ccccc1NC(=O)Cn1c(=O)nc(-c2ccccc2)c2cc(Cl)ccc21	none
Cc1ccccc1-c1noc(-c2cc3ccccc3oc2=O)n1	HTT-AS promoter 2.5µM
CC(=O)c1ccc(NC(=O)CSc2nccn2Cc2ccco2)cc1	HTT-AS promoter 3.2µM
CCOCCCn1c(=N)c(C(=O)NC(C)c2ccccc2)cc2c(=O)n3cccc(C)c3nc21 (stereo unspecified)	GALC G270D act 20µM
CCOc1ccc(-c2cc(C(=O)N3CCN(c4ccc(C)cc4)C(C)C3)c3ccccc3n2)cc1 (stereo unspecified)	HTT-AS promoter 1.8µM
COc1ccc(C(=O)NC(c2ccccc2Cl)c2cc(Cl)c3cccnc3c2O)cc1 (stereo unspecified)	HTT prom inh 8.9µM
Cc1oc(-c2ccccc2F)nc1CSCC(=O)N1CCN(c2ccccc2)CC1	HTT prom inh 22µM
Cc1cc(C)cc(Nc2cc(C)nc3nncn23)c1	none
Cc1cccc(N(CC(=O)NCCSCc2ccccc2)S(=O)(=O)c2ccccc2)c1C	HTT prom inh inconclusive
COc1nnc(-c2ccc(N3CCCCC3)c(NC(=O)c3ccccc3Cl)c2)c2ccccc12	HTT prom inh 11µM
CCCCOC(=O)c1ccc(NC(=O)c2ccc3c(c2)CCCN3S(C)(=O)=O)cc1	HTT prom inh 5µM
Cc1ccc(Nc2ncnc3sc4c(c23)CCC(C)C4)cc1C (stereo unspecified)	none
CCc1c(CN2CCN(c3cccc(C)c3)C(C)C2)csc1C (stereo unspecified)	none
CCN(CC)S(=O)(=O)c1ccc2nc(NC(=O)c3ccccc3OC)sc2c1	none
Cc1nc2cc(-c3cccc(F)c3)nn2c(C)c1CCC(=O)NCCc1ccccc1	GALC G270D act inconclusive, HTT prom inh inconclusive
CCCCOc1cccc(C(=O)N(Cc2ccc(C)o2)c2ccccn2)c1	HTT prom inh 28µM
Cc1ccc(C(=O)Nc2c(C)nc3ccccn3c2=O)cc1C	HTT-AS promoter inconclusive
CCn1c(=O)sc2cc(NS(=O)(=O)c3ccc(F)c(C)c3)ccc21	HTT prom inh 14µM
CC1CCN(S(=O)(=O)c2ccc3c(c2)oc(=O)n3CC(=O)NC(C)c2ccccc2)CC1 (stereo unspecified)	HTT prom inh 14µM
Clc1cccc(N2CCN(c3ncnc4c3nc3n4CCCCC3)CC2)c1	HTT prom inh 10µM
COc1nnc(-c2ccc(N3CCCCC3)c(NC(=O)c3ccc(C)cc3)c2)c2ccccc12	none
Cc1ccc(Cl)cc1N1CCN(C(=O)CCNS(=O)(=O)c2ccc3c(c2)CCN3C(=O)C2CC2)CC1	HTT prom inh inconclusive
Cc1cccc(N2CCN(C(=O)Cn3c(C)c4cnn(-c5ccccc5)c(=O)c4c3C)CC2)c1C	HTT prom inh 10µM
CCc1ccc(NC(=O)c2sc3nc(C)c(Cl)c(C)c3c2N)cc1	HTT-AS promoter 2.5µM
Cc1cccn2c(=O)c3cc(C(=O)NC(C)c4ccccc4)c(=N)n(CCOCCO)c3nc12 (stereo unspecified)	none
Cc1ccc(-c2c3c(=O)n(C)c(=O)n(C)c3c3n2-c2ccccc2NC3c2ccc(C)cc2O)cc1 (stereo unspecified)	none (no result: HTT-AS promoter, GALC G270D act, HTT prom inh)
CCOc1ccc(C2C(=O)N(C3CCCCC3)CC(=O)N2Cc2ccc(F)cc2)cc1OC (stereo unspecified)	none (no result: HTT-AS promoter, GALC G270D act, HTT prom inh)
Cc1ccccc1Oc1nc2ccccn2c(=O)c1/C=C(\C#N)c1nc2ccccc2[nH]1	none
Cc1ccc(C)c(N2CCN(C(=O)C3CCN(c4nc(-c5ccc(C(C)C)cc5)no4)CC3)CC2)c1	HTT prom inh 0.11µM
COc1cc(Cl)c(NS(=O)(=O)c2cc(-c3cc(C)no3)ccc2OC)c(OC)c1	none
Cc1ccc(-n2nc(C(=O)N3CCN(c4cccc(C(F)(F)F)c4)CC3)c(=O)n(C)c2=O)cc1	HTT prom inh 32µM
COc1ccc(N2CCN(S(=O)(=O)CCNC(=O)Cc3ccc(-c4ccccc4)cc3)CC2)cc1	none
O=C(NCCn1cc(SCc2ccc(F)cc2)c2ccccc21)c1cccs1	HTT prom inh 28µM
CCOc1ccc(N2CC(NC(=O)C3CCCC3)CC2=O)cc1 (stereo unspecified)	none
O=C(c1ccc2c(c1)N(Cc1cccc(F)c1)C(=O)c1ccccc1S2)N1CCOCC1	none
Cc1ccc2nc(-c3ccc(NC(=O)c4ccccc4S(C)(=O)=O)cc3)sc2c1	none
c1ccc2[nH]c(-c3cscn3)nc2c1	HTT-AS promoter 19µM! (no result: TSG101-PTAP inh, GALK inh, B2AR arrestin ag)
CCc1ccc(S(=O)(=O)N(C(=O)Oc2ccccc2)c2ccc3oc(C)c(C(=O)OC)c3c2)cc1	HTT prom inh 7.9µM
Cc1ccccc1NC(=O)CSc1nc2ccc(NC(=O)c3ccco3)cc2s1	none
COc1ccccc1NC(=O)CSc1nc2c(oc3ccccc32)c(=O)n1Cc1ccco1	none
CC(=O)c1ccc(NC(=O)c2nc(-c3ccccc3)n(-c3ccccc3)n2)cc1	none
CCOC(=O)c1c(S(=O)(=O)N2CCCC(C(=O)Nc3cc(C)ccn3)C2)c(C)n(C)c1C (stereo unspecified)	none
O=C(CSc1nc2ccccc2n1Cc1ccccc1F)NCc1ccccc1	HTT prom inh inconclusive
CC(=O)c1[nH]c(C)c(C(=O)NCCc2ccc(C)cc2)c1C	none
Cc1ccc(C(=O)Nc2cc(-c3nc4cc(Cl)ccc4o3)ccc2C)c(C)c1	none
Cc1ccc(-c2nnc(Nc3cccc(O)c3)c3ccccc23)cc1S(=O)(=O)NCC1CCCO1 (stereo unspecified)	HTT prom inh inconclusive
Cc1cc(NC(=O)Cn2nc(C)n3cccc3c2=O)ccc1Br	none
CCOc1ccc(-n2c(=O)c3c4c(sc3n(CC(=O)NC(C)CC)c2=O)CCCCC4)cc1 (stereo unspecified)	none
COc1cccc(CNC(=O)c2ccc3nc(CCc4ccccc4)oc3c2)c1OC	none
CCc1nnc2c3ccccc3nc(Nc3ccc(C(C)=O)cc3)n12	none
COc1cc(NS(=O)(=O)c2ccc(-c3cc(C)no3)cc2)cc(OC)c1	HTT prom inh 1.8µM
COc1ccc(OC)c(CC2C(=O)Nc3ccc(Br)cc32)c1 (stereo unspecified)	HTT prom inh 20µM
Cc1cccc(NS(=O)(=O)c2ccc3c(c2)CCN3C(=O)C2CCC2)c1	HTT prom inh 20µM
COc1cccc(-n2c(=O)c3sc4ccccc4c3n(Cc3c(F)cccc3Cl)c2=O)c1	none

Screens (PubChem)
